KDM5B inhibitor: Primary screen for KDM5B Histone Demethylases FDH-coupled qHTS; Lysine-specific demethylase 5B (Homo sapiens), Q9UGL1; Potency, µM (titrated, usually from 57.7 µM), hits mostly inhibitors; KDM5B demethylase, FDH-coupled NADH fluorescence (FDH is formaldehyde dehydrogenase); 2.6% of 220,000 active; AID 1347165, 2019; active = well fitted inhibition curve with a large enough effect; also: 0% is about no effect; nearly all actives have a fitted effect of over 70% in size
Target sequence (Q9UGL1 whole entry, looked up): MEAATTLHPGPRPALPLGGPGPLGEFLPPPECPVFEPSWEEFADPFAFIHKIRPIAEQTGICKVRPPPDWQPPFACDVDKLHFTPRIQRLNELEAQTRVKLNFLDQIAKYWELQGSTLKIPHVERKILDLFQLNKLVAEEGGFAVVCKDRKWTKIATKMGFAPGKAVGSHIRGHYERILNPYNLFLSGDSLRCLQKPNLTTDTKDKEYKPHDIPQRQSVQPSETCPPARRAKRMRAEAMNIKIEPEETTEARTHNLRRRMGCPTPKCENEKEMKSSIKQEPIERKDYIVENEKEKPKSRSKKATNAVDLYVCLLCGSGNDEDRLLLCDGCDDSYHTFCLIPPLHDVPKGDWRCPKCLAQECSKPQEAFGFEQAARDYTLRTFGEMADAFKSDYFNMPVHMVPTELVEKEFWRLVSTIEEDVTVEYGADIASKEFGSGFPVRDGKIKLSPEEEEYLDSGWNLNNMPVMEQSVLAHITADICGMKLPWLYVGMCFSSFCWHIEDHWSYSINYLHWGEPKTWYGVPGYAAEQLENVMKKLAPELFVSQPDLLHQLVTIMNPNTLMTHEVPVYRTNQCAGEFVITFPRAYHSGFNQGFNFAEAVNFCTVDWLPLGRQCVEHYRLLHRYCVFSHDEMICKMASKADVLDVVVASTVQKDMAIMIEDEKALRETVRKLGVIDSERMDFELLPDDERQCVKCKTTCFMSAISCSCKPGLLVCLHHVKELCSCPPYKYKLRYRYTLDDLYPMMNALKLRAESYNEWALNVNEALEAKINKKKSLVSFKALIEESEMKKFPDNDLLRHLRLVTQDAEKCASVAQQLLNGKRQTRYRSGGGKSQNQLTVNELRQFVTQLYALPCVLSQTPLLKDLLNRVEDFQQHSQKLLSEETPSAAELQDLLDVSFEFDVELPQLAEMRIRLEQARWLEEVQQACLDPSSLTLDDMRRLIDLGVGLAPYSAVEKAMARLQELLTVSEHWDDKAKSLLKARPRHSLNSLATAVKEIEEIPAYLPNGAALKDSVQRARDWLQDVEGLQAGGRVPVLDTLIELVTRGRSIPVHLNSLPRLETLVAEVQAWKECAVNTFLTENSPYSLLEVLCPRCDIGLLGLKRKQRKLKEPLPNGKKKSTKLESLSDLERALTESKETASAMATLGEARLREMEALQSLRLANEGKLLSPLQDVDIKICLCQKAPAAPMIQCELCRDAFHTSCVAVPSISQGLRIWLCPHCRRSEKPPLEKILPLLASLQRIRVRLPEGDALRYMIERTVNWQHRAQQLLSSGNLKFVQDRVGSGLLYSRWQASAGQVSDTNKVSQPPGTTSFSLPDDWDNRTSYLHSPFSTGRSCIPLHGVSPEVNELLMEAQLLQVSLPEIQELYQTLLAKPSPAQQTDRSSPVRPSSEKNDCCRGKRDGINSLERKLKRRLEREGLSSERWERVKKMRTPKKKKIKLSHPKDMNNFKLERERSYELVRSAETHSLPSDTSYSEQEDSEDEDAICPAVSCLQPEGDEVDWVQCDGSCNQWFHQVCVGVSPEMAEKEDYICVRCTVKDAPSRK
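KDM5BΔAP (200 nM final) in 50 mM HEPES pH 7.5, 0.01% Tween-20 was preincubated 10 min at RT with compound over a concentration range. Substrate mix (H3K4me3 12.5 µM, α-KG 25 µM, Fe²⁺, ascorbate, NAD⁺, FDH) was added, and NADH fluorescence change over 30 min gave dose-response curves.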
An asterisk follows results filed as active; i = inactive. The full list was thinned out, with hits kept by preference. Potency is read from the fitted curve at half-maximal effect.

SMILES	KDM5B inhibitor
CC(=O)NC1(C)CCCN(Cc2cccc(-c3ccccc3)c2)C1 (stereo not drawn)	i
CN(C)C[C@@H]1CN(c2ccncn2)C[C@H]1NC(=O)c1ccc(C#N)cc1	i
Cc1nn(C)c2nc(C3CC3)cc(C(=O)N3CCN(c4ncccn4)CC3)c12	i
Cc1ccc(CN2CCC(CNc3cc(C4CC(O)C4)ncn3)CC2)o1 (stereo not drawn)	i
CN(CC1CCOC1)C(=O)Nc1ccc(Br)cc1 (stereo not drawn)	i
COc1ccc(C(=O)NCCn2c(C)cnc2-c2ccncc2)cc1	i
O=C(Cn1cccc1-c1nc(-c2ccccc2)no1)NCc1ccccc1Cl	i
O=c1[nH]nc2n1CCN(S(=O)(=O)c1ccc3c(c1)OCCO3)CC2	i
CN(C)Cc1cn([C@H]2CO[C@H]3[C@@H]2OC[C@H]3O)nn1	i
CCN(CC)S(=O)(=O)c1ccc(Cl)c(NC(=O)CSc2nnc(C3CC3)n2C2CC2)c1	i
Cc1cc(C)c(CC(=O)O)c(C)c1	i
COc1ccc(Cc2nc3nccc(-c4ccc(F)cc4OC)n3n2)cc1	17.8µM*
O=C(NC1CCN(c2cc(-c3ccccc3)[nH]n2)CC1)c1ccccc1	i
COc1cccc(-c2[nH]nc3c2C(c2ccccc2F)C(C#N)=C(N)O3)c1 (stereo not drawn)	i
COc1ccc(CN2CCc3nn(CC4CC4)c(=O)n3CC2)c(Cl)c1OC	i
O=C(N[C@@H]1CN(Cc2ccc(F)cc2)C[C@H]1CO)c1cccnc1	i
Cc1nccn1CC(=O)NCC1CCN(c2cc(-c3ccc(Cl)cc3)[nH]n2)CC1	i
O=C(Nc1ccnn1C1CCN(Cc2cccc(F)c2F)CC1)c1ccccc1Cl	i
CC(=O)Nc1ccc(-c2nnc3n2CCCC3)cc1	i
CCS(=O)(=O)N1CCC(Nc2cccnc2)C1 (stereo not drawn)	22.4µM*
COC[C@@H]1CN(Cc2cccc(OC)c2OC)C[C@H]1C(=O)NC1CC1	i
CN(C)C[C@@H]1CN(S(C)(=O)=O)C[C@H]1NC(=O)c1ccc(Cl)s1	i
Cc1ccc(Cl)c(C(=O)N2CCC(=O)N(CC3CC3)C(C(C)C)C2)c1 (stereo not drawn)	i
CCCCCCCn1c(SC(CC)C(=O)OCC)nc2c1c(=O)[nH]c(=O)n2C (stereo not drawn)	i
CCOc1nccnc1NC1CCN(C(=O)C2CCCO2)CC1 (stereo not drawn)	28.2µM*
SMILES	KDM5B inhibitor
O=C(c1cc(N2CCCCCC2)nc2ccccc12)N1CCOCC1	i
Cn1c(=O)c2c(nc(N3CCCCCC3)n2CCCc2ccccc2)n(C)c1=O	i
O=C(NCCc1cccnc1)c1ccc(Cl)cc1	i
COc1ccc(-c2ccnc(N[C@H]3CO[C@H]4[C@@H]3OC[C@H]4OCC(N)=O)n2)cc1	31.6µM*
O=C(Cc1cccc(F)c1)OCc1cc(-c2ccccc2)on1	i
Cc1ccc(NC(=O)N2CCc3c(c4ccccc4n3CC3CC3)C2)cc1	22.4µM*
CN(C)C[C@@H]1CN(C)C[C@H]1NC(=O)c1cc(F)ccc1F	i
CO[C@H]1COCCN(C(=O)c2cc(C)oc2C(F)(F)F)C1	i
COc1ccc(CN2Cc3cc(NC(=O)c4ccccc4F)ccc3OC(C)C2=O)c(OC)c1 (stereo not drawn)	i
Cc1noc2c(NCC3CCOCC3)cc(-c3ccc(Cl)cc3)nc12	i
CC(=O)N1CCN(c2cc(-c3noc([C@@H]4CCCN4Cc4ccccc4C)n3)ccn2)CC1	20µM*
c1ccc2sc(CCCCc3nc4ccccc4s3)nc2c1	i
COc1ccc(CN2CCc3nc(C(=O)Nc4cccnc4)oc3CC2)cc1OC	i
O=C(Cn1c(=O)oc2ccccc21)N1CCC2(CC1)NCCc1c2[nH]c2ccccc12	i
COc1ccc(Cc2nc3nccc(-c4cccc(OC)c4)n3n2)cc1	20µM*
COc1cccc2ccn(CC(=O)NCc3ccccc3)c12	i
COc1ncccc1-c1ccnc(-c2nnc(C)n2C2CCCCC2)c1	28.2µM*
CC(=O)Nc1cccc(-c2nc(-c3ccccc3)no2)c1	i
N#Cc1nc(-c2ccc(F)cc2)oc1N1CCN(c2ccccc2)CC1	i
Cc1ncc(CO)c(CN2CCC3(CC2)Cc2ccccc2CNC3=O)c1O	70.8µM*
O=C(NC(Cc1ccccc1)C(=O)N1CCN(c2ncccn2)CC1)c1ccccc1 (stereo not drawn)	i
Cc1noc(C)c1-c1cc2c(cc(C)n2CCN(C)C)c(-c2ccccc2O)n1	31.6µM*
CCOC(=O)c1c(C)[nH]c(C(=O)CN(C)Cc2cccc(F)c2)c1C	i
CCC(C)(C)C1CCc2c(sc(NC(=O)C3CC4CCC3C4)c2C#N)C1 (stereo not drawn)	i
COc1ccc(-c2cc(C(=O)NCCC(=O)N3CCOCC3)c3ccccc3n2)cc1OC	i
SMILES	KDM5B inhibitor
Cc1ccc(-c2cnc(CCC(=O)Nc3ccc(F)cc3)o2)cc1C	i
C/C(=N\NC(=O)c1cccs1)c1cccc(C)c1	i
COCCC1(C(=O)O)CCCN(CC(=O)NCCc2ccccc2)C1 (stereo not drawn)	i
CCCN1CCC(N(C)C(=O)c2ccc(N(C)C)c(F)c2)CC1	i
NC(=O)c1cc(Cl)ccc1OCc1cccc(C(F)(F)F)c1	i
CC1(c2ccccc2)N(Cc2ccccc2F)C(=O)OC12CCN(Cc1cccnc1N)CC2 (stereo not drawn)	i
Cc1nc(C(C)C)sc1C(=O)N1CCCC(OCc2ccccn2)C1 (stereo not drawn)	i
CN1CC(=O)N(c2cccc(F)c2)Cc2c1ncnc2N1CCOCC1	i
CCn1c(C2CCN(C(=O)CCc3ccccc3OC)CC2)nn(C)c1=O	i
O=C(O)CCc1conc1-c1ccc(F)cc1	i
CCCn1c(C)cnc1CCNC(=O)c1ccc(OC)nc1	i
COc1ccc2c(c1)OCC(CNC(=O)c1ccc(N3CCN(C)CC3)cc1)C2 (stereo not drawn)	i
CN1CCN(CCNC(=O)c2cc(-c3ccccc3)cn2C)CC1	i
Cn1cc(-c2cnc(Nc3ccc(F)c(Cl)c3)c3c2CCO3)cn1	31.6µM*
CCCCCNC(=O)Cc1csc2nc(C)c(-c3cc(C)n(-c4cc(F)ccc4C)n3)c(=O)n12	25.1µM*
O=C(C1CCCC1)N1CC2(CCN(Cc3cccnc3)C2)Cc2ccccc21 (stereo not drawn)	i
Cc1cc(Cl)ccc1S(=O)(=O)N(C)CC1CCOCC1	i
CC(=O)Nc1ccc(CN2C(=O)OC3(CCN(Cc4ccc(C(C)C)cc4)CC3)C2(C)c2ccccc2)cc1 (stereo not drawn)	i
CCCN1CCCn2nc(CNC(=O)Nc3ccccc3SC)cc2C1	i
N[C@@H](CO)c1nc(C2CCOCC2)nn1-c1ccccc1F	25.1µM*
Cc1csc(CNC(=O)c2sccc2C)n1	i
COc1c(Br)cc(F)cc1NC(=O)Cc1coc2cc(C)c(C)cc12	i
CC(OC(=O)c1ccc(O)cc1)C(=O)C12CC3CC(CC(C3)C1)C2 (stereo not drawn)	i
COc1ccc(-c2onc(C)c2-c2ccc(OC)c(OC)c2)c(O)c1	i
CC(C)CN1C(=O)COC[C@@H]1[C@H](O)c1ccc(NC(=O)c2ccc3c(c2)OCO3)cc1	i

Bioassay records (PubChem)
